Among the data in PubChem BioAssay (NCI) are growth values, retold here.

About 83,000 compounds went through this panel and 20% of them were active in at least one assay; those are over-represented in the sample as a whole.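 In brief: 96-well plates, 48 h treatment, single concentration, percent growth endpoint.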 A number with no mark means an inactive call. Calls of active or inactive are those of the source. Rule for the calls: active = growth percent below 10; inactive = the rest.

Among the test systems are RPMI-8226 leukemia; OVCAR-8 ovarian; OVCAR-5 ovarian; OVCAR-4 ovarian; SK-OV-3 ovarian; IGROV1 ovarian; OVCAR-3 ovarian; HS 578T breast; T-47D breast; BT-549 breast; MDA-MB-435 melanoma; SW-620 colon; MCF7 breast; HCT-116 colon; HCC-2998 colon; KM12 colon; NCI/ADR-RES ovarian.
Assay in all cases: NCI-60 one-dose screen, 48 h (100 = growth as untreated, 0 = no growth, -100 = all killed)
Conditions in all cases: 10 µM unless noted

Regarding `Cc1nnc(/N=C2\NC(=O)/C(=C/c3ccsc3)S2)s1`, the growth was 94% with RPMI-8226 leukemia; 104% with OVCAR-8 ovarian; 107% with OVCAR-5 ovarian; 90.6% with OVCAR-4 ovarian; 89.5% in the test on SK-OV-3 ovarian; 90.7% in the test on IGROV1 ovarian. For the same molecule, the growth with OVCAR-3 ovarian is 93.3%; in the test with HS 578T breast, 96.4%; in the test on T-47D breast it was 84.4%; in the test on BT-549 breast, 94.6%; with MDA-MB-435 melanoma, 91.5%; in the test on SW-620 colon, 98.8%. Moreover, the growth is 79% in the test on MCF7 breast, 83.6% in the test with HCT-116 colon, 95.7% in the test on HCC-2998 colon and 84.7% in the test with KM12 colon.

Regarding `Cn1c2c(c3ccc(-c4ccn[nH]4)cc3c1=O)C(=O)c1ccccc1-2`, the growth in the test on RPMI-8226 leukemia is -11.6% (active); in the test with OVCAR-8 ovarian, 29.4%; in the test with OVCAR-5 ovarian, 86%; in the test on OVCAR-4 ovarian, 74%; in the test on SK-OV-3 ovarian, 74.2%; with IGROV1 ovarian, 45.6%. The growth is 60.3% in the test on OVCAR-3 ovarian; 85.8% with HS 578T breast; 32.2% in the test on T-47D breast; 50.5% in the test on BT-549 breast; 77.6% in the test on MDA-MB-435 melanoma; 31.1% in the test with SW-620 colon. Besides, the growth is 9.04% (active) in the test on MCF7 breast, 21.9% in the test with HCT-116 colon, 79.8% in the test on HCC-2998 colon and 15.7% in the test with KM12 colon.

Turning to `Cc1cc(C)c(NC(=O)c2sc3nc4c(cc3c2N)CCCCCC4)c(C)c1`, the growth with RPMI-8226 leukemia is 66.3%; with OVCAR-8 ovarian it was 73.9%; with OVCAR-5 ovarian, 95.3%; in the test with OVCAR-4 ovarian, 73.7%; in the test with SK-OV-3 ovarian, 44.6%; with IGROV1 ovarian, 61.2%. The growth in the test on OVCAR-3 ovarian was 15.8%; in the test on HS 578T breast, 47.6%; in the test on T-47D breast, 44.5%; in the test on BT-549 breast, 53.6%; with MDA-MB-435 melanoma, 4.56% (active); in the test on SW-620 colon, 36.2%. The growth is 24.3% in the test with MCF7 breast, 57.3% with HCT-116 colon, 84.7% in the test on HCC-2998 colon and 49% in the test with KM12 colon.

For `c1ccc(-c2n(Cc3ccc4ccccc4n3)cc[n+]2Cc2ccc3ccccc3n2)cc1`, the growth in the test on RPMI-8226 leukemia was 0.454% (active); in the test on OVCAR-8 ovarian, 33.6%; in the test on OVCAR-5 ovarian, 70.5%; in the test with OVCAR-4 ovarian, 32.9%; with SK-OV-3 ovarian, 48.9%; in the test with IGROV1 ovarian, 33.9%. The growth is 28.8% with OVCAR-3 ovarian; 60.4% with HS 578T breast; 105% in the test with NCI/ADR-RES ovarian; 9.75% (active) in the test on T-47D breast; 28% in the test with BT-549 breast; 15.4% in the test on MDA-MB-435 melanoma. The growth in the test with SW-620 colon was 37.5%; in the test with HCC-2998 colon, 26.6%; in the test on KM12 colon, 15.8%.

Turning to `CN1CC=C(c2cc(NC(=O)Nc3ccc(Oc4ccnc(NC(=O)C5CC5)c4)c(F)c3)cc(C(F)(F)F)c2)CC1`, the growth in the test on RPMI-8226 leukemia was -28% (active); in the test with OVCAR-8 ovarian it was -2.13% (active); with OVCAR-5 ovarian, 7.5% (active); in the test on OVCAR-4 ovarian it was 3.24% (active); with SK-OV-3 ovarian, 17.1%; in the test on IGROV1 ovarian, 2.9% (active). Also, the growth is 8.26% (active) in the test on OVCAR-3 ovarian; -17.3% (active) in the test on HS 578T breast; -0.194% (active) with T-47D breast; -11.2% (active) with BT-549 breast; -12.4% (active) in the test with MDA-MB-435 melanoma; -0.0556% (active) with SW-620 colon. In addition, the growth was -17.1% (active) in the test on MCF7 breast, -10.7% (active) in the test on HCT-116 colon, 11.8% in the test with HCC-2998 colon and -11.2% (active) in the test on KM12 colon.

As to `O=C(N/N=C/C[C@@H]1[C@@H](/C=C/[C@@H](O)COc2cccc(Cl)c2)[C@H](O)C[C@@H]1O)c1ccncc1`, the growth in the test with RPMI-8226 leukemia is 94.5%; with OVCAR-8 ovarian, 79.9%; in the test with OVCAR-5 ovarian it was 97.4%; with OVCAR-4 ovarian it was 104%; in the test on SK-OV-3 ovarian, 77%; in the test on IGROV1 ovarian, 109%. Besides, the growth in the test with OVCAR-3 ovarian was 105%; with HS 578T breast, 92.5%; in the test with T-47D breast it was 90.8%; in the test on BT-549 breast it was 95.3%; with MDA-MB-435 melanoma, 99.8%; in the test with SW-620 colon, 94.2%. The growth in the test on MCF7 breast was 99.1%; with HCT-116 colon it was 92.7%; with HCC-2998 colon it was 104%; in the test with KM12 colon it was 105%.

For `COc1ccc(NC(=O)c2sc3nc(C)c(C(C)=O)cc3c2N)cc1`, the growth was 85.6% in the test with RPMI-8226 leukemia; 91.9% with OVCAR-8 ovarian; 91.3% in the test on OVCAR-5 ovarian; 95.7% in the test with OVCAR-4 ovarian; 99.3% in the test with SK-OV-3 ovarian; 115% with IGROV1 ovarian. In addition, the growth is 109% in the test on OVCAR-3 ovarian; 105% in the test on HS 578T breast; 98.9% in the test on NCI/ADR-RES ovarian; 82.7% in the test on T-47D breast; 86.5% in the test on BT-549 breast; 93.2% in the test with MDA-MB-435 melanoma. Moreover, the growth is 97% with SW-620 colon, 95.7% with MCF7 breast, 103% in the test on HCC-2998 colon and 105% with KM12 colon.

As to `CCOC(=O)C1CCN(S(=O)(=O)/N=C2/NC(=O)NC2=C(Cl)Cl)CC1`, the growth with RPMI-8226 leukemia was 6.17% (active); in the test with OVCAR-8 ovarian, 21.4%; in the test on OVCAR-5 ovarian, 64%; in the test with OVCAR-4 ovarian it was 80%; in the test on SK-OV-3 ovarian, 70.9%; with IGROV1 ovarian, -54.4% (active). In addition, the growth in the test with OVCAR-3 ovarian is -81.2% (active); in the test on HS 578T breast, 24.1%; in the test on T-47D breast it was 55%; with BT-549 breast, -9.2% (active); in the test with MDA-MB-435 melanoma it was -7.61% (active); with SW-620 colon, -63.9% (active). In addition, the growth is 16.4% in the test with MCF7 breast, 9.4% (active) in the test with HCT-116 colon, -10.1% (active) with HCC-2998 colon and 12.8% in the test on KM12 colon.

Consider `CNCc1cccc2c1OCCOCCOCCN(CCN1CCOCC1)S(=O)(=O)c1ccc(cc1)-c1cnc(N)c(n1)C(=O)N2`, for which the growth was 54.8% with RPMI-8226 leukemia; 119% in the test on OVCAR-5 ovarian; 54.8% in the test on OVCAR-4 ovarian; 17.3% in the test with SK-OV-3 ovarian; 47.9% with IGROV1 ovarian; 49.4% with OVCAR-3 ovarian. Also, the growth in the test on HS 578T breast was 47.5%; in the test with T-47D breast it was 101%; with BT-549 breast, 22.3%; in the test on MDA-MB-435 melanoma, 47.3%; in the test on SW-620 colon it was 43.4%; in the test on MCF7 breast it was 37.8%. Also, the growth is 35.9% with HCT-116 colon, 48.2% with HCC-2998 colon and 37.5% in the test with KM12 colon.
